PubChem BioAssay (NCI)
The panel holds about 79,000 compounds, 15% with a hit somewhere; the sample as a whole holds those more often. Values without a mark were called inactive. Calls of active or inactive are those of the source. Cut-off read from the data, not from the text of the source: active = growth inhibition above about 70%; inactive = the rest.

Test: NCI Yeast Anticancer Drug Screen. Data for the mlh1 rad18 strain (AID 175)
Details: S. cerevisiae mlh1 rad18 strain growth inhibition; at 50.0 µM; hits give high values
Summary of the method: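 Genetically defined yeast (DNA repair-deficient) exposed to compounds; growth inhibition determined relative to vehicle.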

| SMILES | growth inhibition |
| --- | --- |
| COc1ccc(/C=C2\SC(=S)N(/C=C/c3nc4ccccc4[nH]c3=O)C2=O)cc1OC | 61.6% |
| N#CN=Nc1cc(Cl)c(N=NC#N)cc1Cl | 38.2% |
| Cc1ccc(S(=O)(=O)Oc2cc(Cl)c(Cl)cc2Cl)cc1 | 2.3% |
| c1ccc2c(c1)Oc1cccc3cccc-2c13 | 42.7% |
| O=C(c1ccc(Cl)cc1Cl)C(Cl)Cl | 88.5% (active) |
| CC(C)C1=CCC2C(=C1)CCC1C(C)(C(=O)O)CCCC21C (centres undefined) (tested in a mixture with another compound) | 76.5% (active) |
| COc1cc(/C=C2\CCc3ccccc3C2=O)cc(OC)c1OC | 33.5% |
| CC(=O)[O][Bi]([c]1ccccc1)[c]1ccccc1 | 91% (active) |
| S=C(N/N=C/c1ccccn1)Nc1ccc(Cl)cc1 | 78.8% (active) |
| COc1cc(CC2CC(c3ccc4c(c3)OCO4)OC2=O)cc(OC)c1OC (centres undefined) | 18.2% |
| CNC1C(OC2C(OC3C(O)C(O)C(N=C(N)N)C(O)C3N=C(N)N)OC(C)C2(O)CO)OC(CO)C(O)C1O (centres undefined) | 93.1% (active) |
| NNC(=O)CCc1ccc2ccc3ccccc3c2c1 | 71.3% (active) |
| Oc1ccc2ccccc2c1C(c1ccc(Cl)cc1)c1c(O)ccc2ccccc12 | 54% |
| CCCCN(CCCC)CCSc1ccc(Cl)cc1 | 88.2% (active) |
| CCC(C)COC(=O)c1ccc(N=Cc2ccc(C=Nc3ccc(C(=O)OCC(C)CC)cc3)cc2)cc1 (centres undefined) | 57.1% |
| CC1(C)C(=O)OC(n2cc(F)c(=O)[nH]c2=O)C1=O (centres undefined) | 15.7% |
| O=[N+]([O-])CC(SCc1ccccc1)c1ccc2c(c1)OCO2 (centres undefined) | 89.2% (active) |
| COc1cc2c(cc1[N+](=O)[O-])C(=O)C(Br)(Br)CCC2 | 90.8% (active) |
| OCC1OC(OCC(O)C(O)C(O)C(/C=N/Nc2ccccc2)=N/Nc2ccccc2)C(O)C(O)C1O (centres undefined) | 99.4% (active) |
| COc1ccc(N=C2C(=O)Nc3ccc(Br)cc32)cc1 | 27% |
| Cn1c(=O)c2ccccc2c2ccccc21 | 96.3% (active) |
| CC[n+]1ccc2c(C)c3[nH]c4ccc(O)cc4c3c(C)c2c1 | 65% |
| CC(=O)ON1C(=O)c2cccc3cccc(c23)C1=O | 81.4% (active) |
| COc1ccc2ccc3ccccc3c2c1C=O | 57.1% |
| OC1CCCc2c1cc1ccc3cccc4ccc2c1c34 (centres undefined) | 94.8% (active) |

Test: NCI Yeast Anticancer Drug Screen. Data for the rad18 strain (AID 177)
Details: S. cerevisiae rad18 mutant growth inhibition; at 1.2 µM; hits give high values
Summary of the method: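 Vehicle-treated cultures served as the baseline for scoring compound-induced growth inhibition in DNA-repair-mutant yeast.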

| SMILES | growth inhibition [%] |
| --- | --- |
| CCN(CC)CC[n+]1ccc2c(C)c3[nH]c4ccc(O)cc4c3c(C)c2c1 | -2 |
| O=[n+]1c2ccc(Cl)cc2n([O-])c2ccc(Cl)cc21 | 4 |
| CCOP(=O)(OCC)C(Cc1ccccc1)N=C(c1ccccc1)c1ccccc1 (centres undefined) | 8 |
| CC[C@@]1(O)C(=O)OCc2c1cc1n(c2=O)Cc2cc3c(N)cccc3nc2-1 | -10 |
| COC1C=COC2(C)Oc3c(C)c(O)c4c(c3C2=O)/C(=N/C2CCC(O)OC2C)C=C(NC(=O)/C(C)=C\C(=O)C2CC2C(O)C(C)C(O)C(C)C(OC(C)=O)C1C)C4=O (centres undefined) | 0 |
| COc1cc2c(c(OC)c1OC)-c1c(cc3c(c1OC)OCO3)CC(C)C(C)(O)C2OC(=O)c1ccccc1 (centres undefined) | -45 |
| O=c1ssc2ncccc12 | 7 |
| O=C1C2C(C(=O)N1c1ccc(OCc3ccccc3)cc1)C1c3ccccc3C2C2CCCCN21 (centres undefined) | -3 |
| COc1ccc(-c2cn(-c3ccc(I)cc3)c3ncnc(N)c23)cc1 | -5 |
| CCOC(=O)C(NC(=O)c1ccccc1)(N1CCN(c2cc3c(cc2F)c(=O)c(C(=O)O)cn3C2CC2)CC1)C(F)(F)F (centres undefined) | -3 |
| C/C(=N\O)C1CC2C=C(C#N)C1N(Cc1ccccc1)C2 (centres undefined) | 5 |
| CC/C(=C(\c1ccccc1)c1ccc(OCCN(C)C)cc1)c1ccccc1 | 13 |
| COc1ccccc1N=NC(C(=O)c1ccccc1)C(=O)c1ccccc1 | -5 |
| CC(O)C(O)C(O)C(/C=N\Nc1ccccc1)=N/Nc1ccccc1 (centres undefined) | 5 |
| COc1ccc(/C=C2\SC(=S)N(/C=C/c3nc4ccccc4[nH]c3=O)C2=O)cc1OC | 10 |
| N#CN=Nc1cc(Cl)c(N=NC#N)cc1Cl | -8 |
| Cc1ccc(S(=O)(=O)Oc2cc(Cl)c(Cl)cc2Cl)cc1 | -5 |
| c1ccc2c(c1)Oc1cccc3cccc-2c13 | 22 |
| O=C(c1ccc(Cl)cc1Cl)C(Cl)Cl | -30 |
| CC(C)C1=CCC2C(=C1)CCC1C(C)(C(=O)O)CCCC21C (centres undefined) (tested in a mixture with another compound) | -5 |

| SMILES | growth inhibition [%] |
| --- | --- |
| COc1cc(/C=C2\CCc3ccccc3C2=O)cc(OC)c1OC | 5 |
| CC(=O)[O][Bi]([c]1ccccc1)[c]1ccccc1 | 15 |
| S=C(N/N=C/c1ccccn1)Nc1ccc(Cl)cc1 | -6 |
| COc1cc(CC2CC(c3ccc4c(c3)OCO4)OC2=O)cc(OC)c1OC (centres undefined) | -4 |
| CNC1C(OC2C(OC3C(O)C(O)C(N=C(N)N)C(O)C3N=C(N)N)OC(C)C2(O)CO)OC(CO)C(O)C1O (centres undefined) | 1 |
| NNC(=O)CCc1ccc2ccc3ccccc3c2c1 | 17 |
| Oc1ccc2ccccc2c1C(c1ccc(Cl)cc1)c1c(O)ccc2ccccc12 | -30 |
| CCCCN(CCCC)CCSc1ccc(Cl)cc1 | -8 |
| CCC(C)COC(=O)c1ccc(N=Cc2ccc(C=Nc3ccc(C(=O)OCC(C)CC)cc3)cc2)cc1 (centres undefined) | -1 |
| CC1(C)C(=O)OC(n2cc(F)c(=O)[nH]c2=O)C1=O (centres undefined) | 4 |
| O=[N+]([O-])CC(SCc1ccccc1)c1ccc2c(c1)OCO2 (centres undefined) | 7 |
| COc1cc2c(cc1[N+](=O)[O-])C(=O)C(Br)(Br)CCC2 | 33 |
| OCC1OC(OCC(O)C(O)C(O)C(/C=N/Nc2ccccc2)=N/Nc2ccccc2)C(O)C(O)C1O (centres undefined) | 7 |
| COc1ccc(N=C2C(=O)Nc3ccc(Br)cc32)cc1 | -25 |
| Cn1c(=O)c2ccccc2c2ccccc21 | 2 |
| CC[n+]1ccc2c(C)c3[nH]c4ccc(O)cc4c3c(C)c2c1 | -23 |
| CC(=O)ON1C(=O)c2cccc3cccc(c23)C1=O | 15 |
| COc1ccc2ccc3ccccc3c2c1C=O | -2 |
| OC1CCCc2c1cc1ccc3cccc4ccc2c1c34 (centres undefined) | -11 |
